# Measurements from PubChem BioAssay (Tox21).
# Results filed as inconclusive are left out. Entries that show only a call come without a potency. Unmarked numbers belong to inactive results. The source made the active and inactive calls. Unless noted, calls come from the whole dose curve; as a rule, active = well fitted curve in the direction sought with a large enough effect in the repeat runs; inconclusive = weak or mixed curves; inactive = no such curve, though single readings can be large; an effect the other way counts as inactive or inconclusive.
# What was measured:
# [1] = qHTS assay to identify small molecule antagonists of the thyroid receptor (TR) signaling pathway - cell viability counter screen (AID 743064); note: nearly all actives have a fitted effect of over 50% in size
# Summary of the method: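 Rat GH3 pituitary tumor cells stably expressing two TR response elements driving luciferase were plated, rested 4 h, then dosed with library compounds and T3 (1 nM final). After 23.5 h at 37 °C, CellTiter-Fluor was added for 30 min and fluorescence recorded.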
# [2] = qHTS assay to identify small molecule antagonists of the thyroid receptor (TR) signaling pathway (AID 743065); note: series mostly up to about 70 µM; nearly all actives have a fitted effect of over 55% in size
# Summary of the method: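 GH3.TRE-Luc rat pituitary cells carrying two TR response elements driving luciferase were plated for 4 h, given compound plus 1 nM T3 (final), and incubated 23.5 h at 37 C. ONE-Glo luminescence measured reporter inhibition; CellTiter-Fluor fluorescence tracked cytotoxicity.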
# [3] = system: thyroid hormone receptor (rat, GH3 cells); test: qHTS assay to identify small molecule agonists of the thyroid receptor (TR) signaling pathway (AID 743066; calls by dose curve)
# [4] = target: Estrogen receptor (Homo sapiens) (UniProt P03372); test: qHTS assay to identify small molecule antagonists of the estrogen receptor alpha (ER-alpha) signaling pathway (AID 743069; active = well fitted curve in the direction sought with a large enough effect in the signal ratio in the repeat runs, not every such curve was filed as active; the % refers to the signal ratio)
# Summary of the method: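 Screening used a UAS-driven beta-lactamase reporter integrated into HEK293 cells expressing ER-alpha, stimulated with 17beta-estradiol alongside test compounds over 18 hr at 37C; signal came from LiveBLAzer B/G FRET fluorescence.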
# [5] = target: Estrogen receptor (Homo sapiens) (UniProt P03372); test: qHTS assay to identify small molecule agonists of the estrogen receptor alpha (ER-alpha) signaling pathway (AID 743075; calls by dose curve)
# [6] = target: Estrogen receptor (Homo sapiens) (UniProt P03372); test: qHTS assay to identify small molecule agonists of the estrogen receptor alpha (ER-alpha) signaling pathway using the BG1 cell line (AID 743079); note: nearly all actives have a fitted effect of over 20% in size; note: potency is the fitted concentration of half-maximal effect
# [7] = qHTS assay to identify small molecule antagonists of the estrogen receptor alpha (ER-alpha) signaling pathway using the BG1 cell line - cell viability counter screen (AID 743081);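 note: compound given together with 17beta-estradiol as the ER stimulus; series mostly up to about 70 µM; nearly all actives have a fitted effect of over 45% in size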
# Aromatase (Homo sapiens) = Aromatase (Homo sapiens) (UniProt P11511); test: qHTS assay to identify aromatase inhibitors (AID 743083); note: series mostly up to about 70 µM; nearly all actives have a fitted effect of over 55% in size
# [8] = qHTS assay to identify aromatase inhibitors - cell viability counter screen (AID 743084);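 note: cells stimulated with testosterone during compound exposure; nearly all actives have a fitted effect of over 55% in size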
# [9] = target: Aryl hydrocarbon receptor (Homo sapiens) (UniProt P35869); test: qHTS assay to identify small molecule that activate the aryl hydrocarbon receptor (AhR) signaling pathway (AID 743085); note: nearly all actives have a fitted effect of over 15% in size; note: potency is the fitted concentration of half-maximal effect;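 for activation: HG2L7.5c1 human HepG2 liver cells with stably integrated DRE-driven firefly reporter; series mostly up to about 70 µM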
# Summary of the method: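 Compounds were tested in HepG2 hepatocellular carcinoma cells harbouring a stably integrated luciferase gene under control of 20 DREs. Increased reporter signal after 24 h treatment at 37C was taken as AhR activation.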
# [10] = qHTS assay to identify small molecule that activate the aryl hydrocarbon receptor (AhR) signaling pathway - cell viability counter screen (AID 743086);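 note: HepG2 liver cells carrying the AhR DRE luciferase reporter; series mostly up to about 70 µM; nearly all actives have a fitted effect of over 45% in size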
# Summary of the method: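 HepG2-AhR-luc (HG2L7.5c1) cells, 4000/well, were preincubated 5 h at 37C, exposed to compound in qHTS format for 24 hr at 37C, then given CellTiter-Fluor for 30 min; viability was read as fluorescence in the reporter wells.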
# [11] = target: Peroxisome proliferator-activated receptor gamma (Homo sapiens) (UniProt P37231); test: qHTS assay to identify small molecule agonists of the peroxisome proliferator-activated receptor gamma (PPARg) signaling pathway (AID 743094; active = well fitted activation curve with a large enough effect in the signal ratio in the repeat runs, not every such curve was filed as active; the % refers to the signal ratio)
# Summary of the method: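 Agonism was assessed in a beta-lactamase reporter system, HEK293H cells with a stably integrated UAS-bla construct under PPARg control; the 17 h treatment at 37C preceded a 1 h room-temperature FRET substrate read.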
# [12] = target: Peroxisome proliferator-activated receptor gamma (Homo sapiens) (UniProt P37231); test: qHTS assay to identify small molecule antagonists of the peroxisome proliferator-activated receptor gamma (PPARg) signaling pathway (AID 743191; calls by dose curve; note: series mostly up to about 63 µM; nearly all actives have a fitted effect of over 30% in size)
# Summary of the method: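 GeneBLAzer PPARg UAS-bla HEK293H cells carrying a UAS-driven beta-lactamase reporter were plated at 3000 cells/well, preincubated 5 h at 37C, then given compound for 17 h at 37C; LiveBLAzer B/G FRET substrate was read after 1 h at room temperature.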
# [13] = qHTS assay to identify small molecule antagonists of the peroxisome proliferator-activated receptor gamma (PPARg) signaling pathway - cell viability counter screen (AID 743194); note: nearly all actives have a fitted effect of over 55% in size
# Summary of the method: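 PPARg-UAS-bla HEK293H cells were plated, rested 5 h at 37 C, then treated with compounds plus rosiglitazone (50 nM final) for 17 h at 37 C; viability was then read by CellTiter-Glo luminescence after 30 min at room temperature.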
# [14] = qHTS assay for small molecule agonists of the antioxidant response element (ARE) signaling pathway (AID 743202; active = well fitted activation curve with a large enough effect in the signal ratio in the repeat runs, not every such curve was filed as active; the % refers to the signal ratio)
# Summary of the method: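 Steps: seed ARE-bla HepG2 cells (2,000/well); incubate 5 h at 37 C; add compounds by pin tool; incubate 16 h at 37 C; add FRET substrate; read fluorescence after 2 h at RT.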
# [15] = qHTS assay for small molecule agonists of the antioxidant response element (ARE) signaling pathway - cell viability counter screen (AID 743203; calls by dose curve; note: nearly all actives have a fitted effect of over 55% in size)
# Summary of the method: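 ATP content via CellTiter-Glo luminescence served as the viability measure. Cells: ARE-bla HepG2, 2,000 per well. Exposure: 16 hrs, 37C/5% CO2.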
# [16] = qHTS assay for small molecule activators of the heat shock response signaling pathway - cell viability counter screen (AID 743209); note: nearly all actives have a fitted effect of over 50% in size
# Summary of the method: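 Compounds dissolved in DMSO were added to overnight-plated HSE-bla HeLa cells and left 5 h at 37 C. Cell viability was quantified by luminescence using CellTiter-Glo.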
# [17] = qHTS assay for small molecule activators of the heat shock response signaling pathway (AID 743210; active = well fitted activation curve with a large enough effect in the signal ratio in the repeat runs, with a control signal flat, not every such curve was filed as active; the % refers to the signal ratio;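 note: HeLa cells with beta-lactamase reporter driven by heat shock elements; series mostly up to about 63 µM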)
# Summary of the method: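 Activation of heat shock element-controlled beta-lactamase expression is measured in HeLa cells by LiveBLAzer FRET fluorescence, with compound exposure lasting 5 h at 37 C and substrate loading 2.5 h at room temperature.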
# [18] = qHTS assay to identify small molecule antagonists of the estrogen receptor alpha (ER-alpha) signaling pathway - cell viability counter screen (AID 743074; calls by dose curve; note: nearly all actives have a fitted effect of over 45% in size)
# [19] = qHTS assay to identify small molecule antagonists of the estrogen receptor alpha (ER-alpha) signaling pathway using the BG1 cell line (AID 743080; calls by dose curve;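 note: BG1 cells stimulated with 17beta-estradiol alongside compound; series mostly up to about 70 µM; nearly all actives have a fitted effect of over 25% in size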)
# Summary of the method: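 Endogenous full-length ER-alpha in BG1-Luc-4E2 cells drives a stably integrated 4×ERE luciferase gene; compounds were tested against 17beta-estradiol over 21.5 h, with luminescence and multiplexed viability fluorescence recorded.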
# Peroxisome proliferator-activated receptor gamma (Homo sapiens), sequence (P37231 whole entry, looked up): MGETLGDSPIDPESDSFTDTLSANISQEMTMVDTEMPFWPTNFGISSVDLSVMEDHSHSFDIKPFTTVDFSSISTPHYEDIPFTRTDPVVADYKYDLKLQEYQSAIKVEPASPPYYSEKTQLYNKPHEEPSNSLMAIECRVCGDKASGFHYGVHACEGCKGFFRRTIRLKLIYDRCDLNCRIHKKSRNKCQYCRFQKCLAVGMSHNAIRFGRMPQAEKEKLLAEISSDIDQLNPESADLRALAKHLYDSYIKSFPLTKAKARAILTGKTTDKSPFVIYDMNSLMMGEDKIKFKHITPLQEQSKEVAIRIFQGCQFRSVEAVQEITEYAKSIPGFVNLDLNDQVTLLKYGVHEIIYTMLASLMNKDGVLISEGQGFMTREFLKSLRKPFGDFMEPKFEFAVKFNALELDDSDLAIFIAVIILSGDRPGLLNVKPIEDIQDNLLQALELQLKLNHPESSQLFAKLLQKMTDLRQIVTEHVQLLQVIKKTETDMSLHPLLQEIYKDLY
# Aromatase (Homo sapiens), sequence (P11511 whole entry, looked up): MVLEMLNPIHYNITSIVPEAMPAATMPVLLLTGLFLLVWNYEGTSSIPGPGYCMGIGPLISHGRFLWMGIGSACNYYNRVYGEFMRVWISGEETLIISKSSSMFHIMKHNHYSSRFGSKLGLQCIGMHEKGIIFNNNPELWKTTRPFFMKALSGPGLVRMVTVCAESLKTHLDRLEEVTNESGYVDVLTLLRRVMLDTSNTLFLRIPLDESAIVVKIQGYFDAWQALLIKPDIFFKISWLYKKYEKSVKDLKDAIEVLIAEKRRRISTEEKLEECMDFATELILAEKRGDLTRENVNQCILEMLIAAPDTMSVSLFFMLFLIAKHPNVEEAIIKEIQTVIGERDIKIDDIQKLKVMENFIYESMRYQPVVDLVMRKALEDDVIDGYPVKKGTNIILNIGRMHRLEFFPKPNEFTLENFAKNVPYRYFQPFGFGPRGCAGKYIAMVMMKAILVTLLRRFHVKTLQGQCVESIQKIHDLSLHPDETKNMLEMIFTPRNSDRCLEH
# Estrogen receptor (Homo sapiens), sequence (P03372 whole entry, looked up): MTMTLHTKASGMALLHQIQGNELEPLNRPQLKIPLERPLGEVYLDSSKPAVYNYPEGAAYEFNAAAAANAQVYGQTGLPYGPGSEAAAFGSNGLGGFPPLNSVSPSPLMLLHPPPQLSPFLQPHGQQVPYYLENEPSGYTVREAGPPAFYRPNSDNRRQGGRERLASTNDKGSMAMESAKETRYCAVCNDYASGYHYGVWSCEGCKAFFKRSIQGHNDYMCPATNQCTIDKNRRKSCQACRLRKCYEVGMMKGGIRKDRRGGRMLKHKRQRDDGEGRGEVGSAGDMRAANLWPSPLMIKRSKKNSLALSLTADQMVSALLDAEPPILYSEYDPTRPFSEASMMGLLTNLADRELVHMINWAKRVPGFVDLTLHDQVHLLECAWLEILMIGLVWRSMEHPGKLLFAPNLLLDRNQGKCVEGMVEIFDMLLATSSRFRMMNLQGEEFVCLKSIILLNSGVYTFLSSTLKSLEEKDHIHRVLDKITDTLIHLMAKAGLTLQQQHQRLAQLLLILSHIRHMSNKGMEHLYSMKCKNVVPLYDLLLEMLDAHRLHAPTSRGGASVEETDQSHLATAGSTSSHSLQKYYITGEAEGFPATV
# Aryl hydrocarbon receptor (Homo sapiens), sequence (P35869 whole entry, looked up): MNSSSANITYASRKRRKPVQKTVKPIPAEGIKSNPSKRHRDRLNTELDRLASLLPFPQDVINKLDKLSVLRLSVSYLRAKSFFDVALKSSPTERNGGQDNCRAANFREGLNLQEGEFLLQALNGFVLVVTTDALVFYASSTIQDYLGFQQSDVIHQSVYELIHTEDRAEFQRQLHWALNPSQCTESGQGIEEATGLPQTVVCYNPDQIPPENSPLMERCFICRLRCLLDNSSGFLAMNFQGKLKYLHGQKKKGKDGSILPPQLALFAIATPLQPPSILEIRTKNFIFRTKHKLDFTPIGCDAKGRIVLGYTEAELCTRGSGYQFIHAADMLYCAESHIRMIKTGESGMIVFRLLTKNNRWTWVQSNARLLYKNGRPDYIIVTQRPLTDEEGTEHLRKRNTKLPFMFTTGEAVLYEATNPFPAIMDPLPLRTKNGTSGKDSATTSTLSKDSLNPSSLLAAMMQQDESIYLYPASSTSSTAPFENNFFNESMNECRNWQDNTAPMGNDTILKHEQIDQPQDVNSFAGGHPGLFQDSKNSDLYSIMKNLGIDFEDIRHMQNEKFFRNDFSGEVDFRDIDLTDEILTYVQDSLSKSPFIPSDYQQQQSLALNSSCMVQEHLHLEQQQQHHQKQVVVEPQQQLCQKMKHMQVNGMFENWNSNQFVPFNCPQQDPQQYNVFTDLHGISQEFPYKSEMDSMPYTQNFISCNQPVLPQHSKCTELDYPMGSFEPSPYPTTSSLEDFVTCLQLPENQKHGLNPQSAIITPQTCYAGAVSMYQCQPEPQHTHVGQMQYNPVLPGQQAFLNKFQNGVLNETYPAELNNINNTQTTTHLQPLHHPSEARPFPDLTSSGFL
Compound,Potency [1],Potency [2],outcome [3],outcome [4],Potency [5],Potency [6],Potency [7],outcome (Aromatase (Homo sapiens)),Potency [8],Potency [9],Potency [10],Potency [11],outcome [12],outcome [13],Potency [14],outcome [15],Potency [16],outcome [17],outcome [18],outcome [19]
COC(C)(OC)OC,inactive,inactive,inactive,inactive,inactive,inactive,inactive,inactive,inactive,inactive,inactive,inactive,inactive,inactive,inactive,inactive,inactive,inactive,,
C=CCSSCCC,inactive,inactive,inactive,,inactive,inactive,inactive,inactive,inactive,,inactive,inactive,inactive,inactive,inactive,inactive,inactive,inactive,inactive,inactive
CC(C)COC(=O)c1ccccc1,inactive,inactive,inactive,inactive,inactive,,inactive,,inactive,inactive,inactive,inactive,,inactive,,,inactive,,inactive,
CCCCCCCCCCCCCCCCCC#N,inactive,inactive,inactive,inactive,inactive,inactive,,inactive,inactive,inactive,inactive,inactive,inactive,inactive,inactive,inactive,inactive,inactive,inactive,inactive
CC(=O)Nc1ccc(OC(=O)c2ccccc2OC(C)=O)cc1,inactive,inactive,inactive,,inactive,inactive,inactive,inactive,inactive,inactive,inactive,inactive,inactive,inactive,,inactive,inactive,inactive,inactive,inactive
CC1(C)O[C@H]2CC(=O)OC[C@]23[C@H]2CC[C@@]4(C)[C@H](c5ccoc5)OC(=O)[C@H]5O[C@]54[C@]2(C)C(=O)C[C@@H]13,inactive,inactive,inactive,inactive,inactive,13.3 µM (active),,inactive,inactive,inactive,,inactive,,inactive,inactive,inactive,inactive,inactive,inactive,
COc1ccc2c(c1)c1c3n2CCN(C)C3=NCC1,inactive,inactive,inactive,inactive,inactive,inactive,inactive,inactive,inactive,13.3 µM (active),inactive,inactive,inactive,,inactive,,inactive,inactive,inactive,
CN(C)C(C)(C)CO,inactive,inactive,inactive,inactive,inactive,77 µM (active),inactive,inactive,inactive,inactive,,inactive,,inactive,inactive,inactive,inactive,inactive,inactive,
COC(=O)c1cccc(Cl)c1,inactive,inactive,inactive,inactive,inactive,inactive,inactive,inactive,inactive,inactive,,inactive,inactive,inactive,inactive,inactive,inactive,inactive,inactive,
CC(=O)C1C(=O)C=C(C)OC1=O (stereo not given),inactive,inactive,inactive,inactive,inactive,inactive,inactive,inactive,inactive,,inactive,inactive,,inactive,,inactive,inactive,inactive,,inactive
CC1=C(C(=O)O)N2C(=O)[C@@H](NC(=O)[C@H](N)c3ccccc3)[C@H]2SC1,inactive,inactive,inactive,inactive,inactive,inactive,inactive,,inactive,,inactive,inactive,,inactive,,inactive,inactive,inactive,inactive,inactive
O=C(O)c1cc2ccccc2nc1C(=O)O,inactive,inactive,inactive,inactive,inactive,,inactive,inactive,inactive,inactive,inactive,inactive,inactive,inactive,inactive,,inactive,inactive,inactive,
CC/C(C)=N\O[Si](C)(O/N=C(\C)CC)O/N=C(\C)CC,inactive,inactive,inactive,inactive,inactive,inactive,inactive,inactive,inactive,24.7 µM (active),inactive,inactive,inactive,inactive,inactive,inactive,inactive,inactive,inactive,
CC(C)C1OCCN1CCOC(=O)NCCCCCCNC(=O)OCCN1CCOC1C(C)C (stereo not given),inactive,inactive,inactive,inactive,inactive,inactive,inactive,inactive,inactive,inactive,inactive,inactive,inactive,,inactive,inactive,inactive,inactive,inactive,
CCCCCCC1(C)CCC(=O)O1 (stereo not given),inactive,inactive,inactive,inactive,inactive,inactive,inactive,inactive,inactive,inactive,inactive,inactive,inactive,inactive,inactive,inactive,inactive,inactive,,
COP(=O)(O)OP(=O)(O)OC,inactive,inactive,inactive,inactive,inactive,inactive,inactive,inactive,inactive,inactive,inactive,inactive,inactive,inactive,inactive,,inactive,inactive,inactive,
O=C(Cn1ccnc1[N+](=O)[O-])NCc1ccccc1,inactive,inactive,inactive,inactive,inactive,inactive,inactive,inactive,inactive,inactive,inactive,inactive,inactive,inactive,inactive,inactive,inactive,inactive,inactive,
